S2 tox: viability counter-screen for ATXN expression inhibitors; S2 cells (HEK-293 line with an ATXN2-luciferase reporter) viability, CellTiter-Fluor protease fluorescence, 24 h; Potency, µM (top dose mostly 56.7 µM), hits mostly cytotoxic; actives 0.49% (n = 400,000); AID 651635; further: nearly all actives have a fitted effect of over 40% in size
HepG2 viability: counter-screen for TGF-b inhibitors: cytotoxicity in HepG2 cells | HepG2 CAGA-GFP viability, ATP luminescence, 18 h | Potency, µM (highest dose often 46.1 µM), for inactives: at the top dose activity change, negative = cytotoxicity, most hits filed as cytotoxic | actives 0.76% (n = 410,000)
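CellTiter-Glo luminescence gave cytotoxicity after 18 hours at 37 degrees C. The cells were HepG2 CAGA-GFP in 1% FBS DMEM, stimulated with 500 pg/mL TGF-beta after compound addition. %Activity was normalised to no-cell wells (complete cell-killing) and DMSO (no toxicity), and curves were fitted and classified.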
TDP1 cell CPT: DT40-hTDP1 cell growth loss with CPT; chicken DT40 Tdp1-/-;hTDP1 cells + 20 nM CPT, ATP luminescence, 48 h; Potency, µM (doses to about 46.2 µM), without a hit: top-dose activity change, negative = growth inhibition, actives largely listed as inhibitors; actives 12% (n = 420,000); further: on the % scale 0 is the no-effect control and ±100 the full control effect; nearly all actives have a fitted effect of over 55% in size
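Chicken DT40 Tdp1-/- cells stably complemented with human TDP1 were seeded at 400 cells/well in medium containing 20 nM camptothecin, exposed to pin-transferred compounds, and grown at 37 °C for at least 48 hr. Viability was read as ATP luminescence.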
ATXN2 expr inh: reduces ATXN2 reporter expression in HEK-293 cells; HEK-293 ATXN2-luciferase reporter, luminescence, 24 h; Potency, µM (top dose mostly 57 µM), for inactives: at the highest dose activity change, negative = inhibition, hits mostly inhibitors; AID 1745845; actives 0.72% (n = 360,000); further: on the % scale 0 is the no-effect control and ±100 the full control effect; nearly all actives have a fitted effect of over 55% in size
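qHTS (up to 57 uM final) was run with 24 h compound exposure of reporter cells at 37 °C. Each well was multiplexed: SteadyGlo luminescence measured ATXN2-luciferase expression after a fluorogenic Gly-Phe-AFC viability readout (25 uM final).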
TGFb SMAD3 inh: blocks TGF-b signaling | actives 1.2% (n = 410,000) | HepG2 CAGA-GFP TGF-b/SMAD3 reporter, GFP fluorescence, 18 h; TGF-beta stimulated, 500 pg/mL final | Potency, µM (series often up to 46.1 µM), for the others: top-dose activity, negative = inhibition, hits mostly inhibitors; further: on the % scale 0 is the no-effect control and ±100 the full control effect; nearly all actives have a fitted effect of over 65% in size
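Smad-responsive CAGA-GFP expression was quantified in HEPG2 cells exposed to compounds and 500 pg/mL final TGF-beta for 18 h at 37 degrees C; unstimulated wells defined full inhibition.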
TDP1 cell noCPT: qHTS for Inhibitors of human tyrosyl-DNA phosphodiesterase 1 (TDP1): qHTS in cells in absence of CPT; AID 686978, 2013; DT40 Tdp1-/- hTDP1 cells, no CPT, ATP luminescence, 48 h; actives 15% (n = 420,000); Potency, µM (top dose mostly 46.2 µM), inactives show top-dose activity change, negative = growth inhibition, usual class: inhibitors; further: on the % scale 0 is the no-effect control and ±100 the full control effect; nearly all actives have a fitted effect of over 55% in size
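Chicken DT40 Tdp1-/- cells stably complemented with human TDP1 were seeded at 400 cells/well with DMSO in place of 20 nM camptothecin. After compound pinning, cells grew at least 48 hr at 37 °C; viability read by CellTiter-Glo luminescence.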
* hit, by the source's call; i = inactive; ? = inconclusive; nt = no result given; ! = not confirmed by another sample. Compounds with a hit are over-represented: about 17% of the library has one in this group of screens. The call rests on the fitted dose curve; in most records, active means well fitted curve in the direction sought with a large enough effect; inconclusive means small, poorly fitted or top-dose-only effect, or another doubt; inactive means no such curve, though single readings can be large; an effect the other way counts as inactive or inconclusive. Potency means the concentration at half of the fitted maximal effect.

SMILES | S2 tox | HepG2 viability | TDP1 cell CPT | ATXN2 expr inh | TGFb SMAD3 inh | TDP1 cell noCPT
CC1CCCCN1C(=O)/C=C/c1ccccc1[N+](=O)[O-] (stereo not given) | i | -1% | -7% | 30% | 3% | ?
O=C(Nc1cc(Sc2ccccn2)cc([N+](=O)[O-])c1)c1cccc(Cl)c1 | ? | -69% | ? | ? | 11µM* | ?
C=C(C)COc1ccc2c(c1)CCC1C2CCC2(C)C(=O)C(=NO)CC12 (stereo not given) | ? | -1% | 16µM* | ? | 6% | ?
CC(C)=CCN1CCN(Cc2cccn2-c2ccccn2)CC1CCO (stereo not given) | i | 45% | 3% | -15% | 12% | -17%
O=C(CCN1CCc2ccccc2C(c2ccccc2)C1)c1ccc2c(c1)OCCO2 (stereo not given) | i | -110% | 3.3µM* | ? | ? | 3.3µM*
O=c1cc(-c2ccccc2F)oc2ccccc12 | i | -31% | ? | 39% | -4% | ?
Cc1ccc(CC(=O)Nc2nc3c(s2)CCCC3)cc1 | i | -28% | ? | 62% | 0% | ?
Cc1ncn(C23CC4CC(CC(C4)C2)C3)n1 | i | 9% | -19% | 1% | ? | ?
Cc1cc(O)cc(O)c1C=NCc1ccco1 | 18µM* | -69% | 2% | ? | 20µM* | -13%
CC(C)c1ccc(C2c3c(oc4ccc(Cl)cc4c3=O)C(=O)N2CCCN2CCOCC2)cc1 (stereo not given) | i | 2% | 18µM* | -9% | -4% | ?
CC(C)(C)[C@H]1C=C(C(=O)NCc2nc3ccccc3[nH]2)O[C@@H](OCc2ccc(CO)cc2)C1 | i | -24% | 21µM* | -11% | ? | ?
O=c1c2cn[nH]c2nc(SCc2c(F)cccc2F)n1-c1ccc(Cl)cc1 | i | -106% | ? | -13% | 16µM*! | ?
CC(C)NC(=O)CCCc1cn(C)c2ccccc12 | i | 0% | -15% | 3% | 3% | -5%
COC(=O)c1ccc(NC(=O)CSc2cn(CC(=O)N3CCCCC3)c3ccccc23)cc1 | nt | -18% | 21µM* | nt | 5.6µM* | ?
Cc1ccc(CS(=O)Cc2ccc(C(=O)N3CCN(c4ccccc4)CC3)o2)cc1 (stereo not given) | i | -14% | 21µM* | nt | -25% | ?
Cc1ccc(CSC2=NCCN2C(=O)c2ccco2)cc1 | i | 0% | -3% | 5% | 9% | -23%
COc1ccc(C2(CNC(=O)c3cccc([N+](=O)[O-])c3)CCOCC2)cc1OC | i | -6% | ? | -12% | 12% | ?
COc1ccc(-c2cc(NC=O)c3ncc(-c4ccc(OC)c(OC)c4)n3c2)c(OC)c1 | ? | -19% | 0.041µM* | -35% | ? | 0.033µM*
CCCCC1=CC2=C(c3ccco3)C(=O)C(C)(OC(=O)c3ccc(OC)cc3)C(=O)C2=CN1CC(C)C (stereo not given) | i | -4% | 3.3µM* | 6% | -23% | 5.2µM*
O=S(=O)(Nc1cccc(Cl)c1)c1cccc(-n2cnnn2)c1 | i | -17% | 1% | 6% | ? | -13%
Cc1ccc(-c2nc(CN(Cc3cnn(C)c3)C(C)C)c(C)o2)o1 | ? | -10% | -12% | 5% | -8% | -21%
COc1ccccc1N(CC(=O)NCCSc1ccccc1)S(=O)(=O)c1ccccc1 | ? | -36% | ? | 1% | -22% | 18µM*
O=C(Nc1ccc(C(F)(F)F)cc1)C1CCN(c2cnccn2)CC1 | ? | -19% | ? | ? | ? | ?
CCCNC(=O)N1CCN(Cc2ccco2)CC1 | i | -14% | -21% | -2% | -15% | -11%
CCCc1cc(=O)[nH]c(SCC(=O)Nc2sc3c(c2C(N)=O)CCCC3)n1 | i | 2% | -26% | -10% | 0% | -25%
SMILES | S2 tox | HepG2 viability | TDP1 cell CPT | ATXN2 expr inh | TGFb SMAD3 inh | TDP1 cell noCPT
Cn1nc(C(=O)N2CCN(c3ccc(F)cc3)CC2)c2c1-c1ccccc1SC2 | nt | -16% | -3% | nt | -1% | -1%
CCCc1cc(=O)oc2c(C)c(OCC(=O)Nc3ccc(CN4CCOCC4)cc3)ccc12 | i | -1% | 15µM* | nt | -2% | ?
CCOC(=O)[C@]12CCCC=C1N(Cc1ccc3c(c1)OCO3)C(=O)[C@H](CC(=O)NCCC(C)C)C2 | ? | nt | ? | -1% | nt | ?
CN(C)c1ccc(/C=N/NC(=O)CCc2nc3ccccc3[nH]2)cc1 | i | 11% | 2% | -14% | -3% | -6%
COc1ccc(CC(N)c2csc(NC(=O)c3cccs3)n2)cc1 (stereo not given) | i | -26% | 18µM* | -30% | 14µM* | 23µM*
CCN(CC)CCN(C(=O)c1ccc(S(=O)(=O)N2CCCCC2)cc1)c1nc2cc3c(cc2s1)OCO3 | i | -32% | ? | -13% | 2% | ?
CC(=O)Nc1ccc(Nc2ncnc3c2c(-c2ccccc2)cn3-c2ccccc2)cc1 | nt | -30% | 16µM* | nt | -18% | 18µM*
CCN(CC)C(=O)c1sc2c(c1C)c(=O)n(Cc1ccccc1)c(=O)n2Cc1ccccc1C | ? | -19% | ? | 0% | -25% | ?
NC(=O)CN1C(=O)C2(SCC(=O)N2c2cccc(F)c2)c2ccccc21 (stereo not given) | i | -2% | 8% | 11% | -1% | 5%
CS(=O)(=O)N1CCN(c2ccccc2NC(=O)c2cc3ccccc3o2)CC1 | i | -3% | -29% | -28% | -5% | 15µM*
COc1ccc(-c2ccnc3nc(N4CCN(c5ccccc5)CC4)nn23)cc1 | i | 2% | ? | -8% | -2% | 21µM*
